# ± gives the standard deviation.
# Columns and labels:
# Conditions in all cases: modulator concentration 10 µM
# [1] = test system: RAW-Dual (murine macrophage reporter line); assay: NF-kB reporter (SEAP) activity fold change vs agonist alone; higher = enhanced NF-kB activity
# Method in brief: (§1)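 RAW-Dual murine macrophage reporter cells were plated at 50 000 per well in 384-well plates, pin-transferred compound to 10 μM final, and pre-incubated for 1 hour at 37 °C before a PRR agonist was added and the cells incubated overnight. NF-κB activity was read from supernatant SEAP with QUANTI-Blue at 620 nm absorbance, and IRF activity from Lucia luciferase with QUANTI-Luc by luminescence. Each signal was expressed as fold change by dividing by the mean agonist-only control on the same plate. Two replicate plates were averaged, with errors obtained by propagation.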
# [2] = test system: RAW-Dual (murine macrophage reporter line); assay: IRF reporter (Lucia luciferase) activity fold change vs agonist alone; higher = enhanced IRF activity
# Method in brief: as §1
# [3] = test system: RAW-Dual (murine macrophage reporter line); assay: viability score (confluency relative to resting cells, overnight) (fraction); higher = more viable, active = viable (0.7 or more)
# Method in brief: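 In 384-well plates, RAW-Dual macrophages received compound at a final 10 μM overnight. Two confluency masks were then made with IncuCyte software from IncuCyte images of all imaged wells. The viability score is defined as confluency relative to resting cells. Passing the cutoff required both masks to lie above 70% of resting cells.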
# [4] = agonist: CpG ODN 1826 0.5 ug/mL
Structure (SMILES),"NF-kB reporter [1, 4]",NF-kB reporter ([1]; agonist: LPS 0.1 ug/mL),NF-kB reporter ([1]; agonist: MPLA […]),IRF reporter ([2]; agonist: 3'3'-cGAMP 10 ug/mL),IRF reporter ([2]; agonist: LPS 0.1 ug/mL),IRF reporter ([2]; agonist: MPLA […]),viability score [3]
COc1ccc(CNCc2ccc3ccccc3c2)cc1OC,0.722 ± 0.064,1 ± 0.07,0.943 ± 0.05,0.784 ± 0.035,1.04 ± 0.059,0.961 ± 0.2,0.999 (active)
O=S1(=O)Nc2c(ccc3cccnc23)-c2ccccc21,0.603 ± 0.086,1.38 ± 0.1,2.34 ± 0.22,15 ± 0.57,0.755 ± 0.23,0.29 ± 0.079,0.671 (inactive)
CC(C)(C)N.CCCC(NC(C)C(=O)N1C(C(=O)O)CC2CCCCC21)C(=O)OCC (stereo unspecified),0.927 ± 0.074,0.864 ± 0.15,0.947 ± 0.094,0.996 ± 0.036,1.21 ± 0.16,1.3 ± 0.18,1.02 (active)
O=C(NC(=S)c1c(-c2ccccc2)cc2ccccn12)c1ccccc1,0.746 ± 0.058,0.786 ± 0.038,0.883 ± 0.078,0.516 ± 0.03,1.18 ± 0.086,1.36 ± 0.18,1.01 (active)
CNS(=O)(=O)C[C@H]1CC[C@H](N(C)c2ncnc3[nH]ccc23)CC1.O=C(O)/C=C\C(=O)O,0.179 ± 0.044,0.0999 ± 0.005,0.414 ± 0.033,0.0771 ± 0.0033,0.269 ± 0.029,0.376 ± 0.056,0.997 (active)
N#CC[C@H](C1CCCC1)n1cc(-c2ncnc3[nH]ccc23)cn1,1.4 ± 0.11,0.341 ± 0.017,0.734 ± 0.074,0.269 ± 0.012,0.719 ± 0.063,0.764 ± 0.074,0.979 (active)
Cc1c(C(=O)NN2CCCCC2)nn(-c2ccc(Cl)cc2Cl)c1-c1ccc(Cl)cc1,0.799 ± 0.037,1.25 ± 0.11,0.981 ± 0.075,0.282 ± 0.015,0.618 ± 0.13,0.752 ± 0.17,1 (active)
N#CC1=C(NC(=S)NC(=O)c2ccccc2)c2ccccc2CC12CCCC2,0.535 ± 0.03,0.918 ± 0.07,0.717 ± 0.042,0.792 ± 0.033,1.63 ± 0.1,1.26 ± 0.2,0.982 (active)
CCc1ccc2nc(NCCCN3CCOCC3)sc2c1,0.924 ± 0.057,1.02 ± 0.083,0.971 ± 0.058,0.866 ± 0.04,1.19 ± 0.27,1.3 ± 0.34,0.99 (active)
COC(=O)C(NC(=O)C(C)(C)C)C12CC3CC(CC(C3)C1)C2 (stereo unspecified),0.96 ± 0.075,0.892 ± 0.067,0.934 ± 0.094,1.06 ± 0.058,1.38 ± 0.23,1.49 ± 0.3,1.02 (active)
O=C(CCCN1CCN(c2ccccn2)CC1)c1ccc(F)cc1,0.595 ± 0.084,1.05 ± 0.1,0.952 ± 0.056,0.924 ± 0.12,1.37 ± 0.12,1.15 ± 0.12,0.977 (active)
CC(C)C(=O)c1c(C(C)C)nn2ccccc12,1.59 ± 0.12,1.2 ± 0.086,1.21 ± 0.032,0.808 ± 0.076,0.938 ± 0.031,0.926 ± 0.088,0.957 (active)
CC(C)(C)c1nc(-c2cccc(NS(=O)(=O)c3c(F)cccc3F)c2F)c(-c2ccnc(N)n2)s1,2.41 ± 0.12,1.77 ± 0.14,2.36 ± 0.1,0.67 ± 0.079,0.818 ± 0.071,1.1 ± 0.2,0.763 (active)
CC1=CC(=O)c2ccccc2C1=O,2.29 ± 0.12,1.31 ± 0.11,1.81 ± 0.2,0.357 ± 0.023,3.57 ± 0.25,1.33 ± 0.4,0.0798 (inactive)
Cc1ccc(N2C(=O)C(Cl)=C(Nc3cccc(C)c3C)C2=O)cc1Cl,0.739 ± 0.062,0.897 ± 0.064,1.28 ± 0.053,0.549 ± 0.063,0.954 ± 0.039,1.63 ± 0.21,0.995 (active)
CN(C)CCC=C1c2ccccc2CCc2ccccc21.Cl,0.903 ± 0.19,1.26 ± 0.48,1.21 ± 0.17,0.423 ± 0.017,1.31 ± 0.44,1.12 ± 0.084,0.412 (inactive)
COc1ccc(C=CC(=O)Nc2sc(C(=O)OC(C)C)c(C)c2C(N)=O)cc1,0.846 ± 0.076,0.798 ± 0.045,0.958 ± 0.086,0.949 ± 0.043,1.44 ± 0.092,1.57 ± 0.17,1 (active)
CCCCc1nc(C)c(CC(=S)N(C)C)c(=O)n1Cc1ccc(-c2ccccc2-c2nnn[nH]2)cc1,0.589 ± 0.025,0.273 ± 0.022,1.36 ± 0.077,0.0858 ± 0.062,3.7 ± 0.2,8.26 ± 0.79,0.139 (inactive)

# Source: the supplement of paper PMC10646978
